From PubChem BioAssay
Active and inactive are the calls of the source.

What was measured:
[1] = biological target: Albumin (Bos taurus) (UniProt P02769); assay: compounds binding labelled BSA control protein – biochemical, small-molecule microarray, Alexa647 label, 635/667 nm fluorescence, artefact control for SMM control protein annotation, profiling panel (AID 1118); settings: BSA-A647 binding, fluorescence 635 nm, higher = more signal;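 also: score merges 667 nm emission intensity and signal-to-noise per printed compound spot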
[2] = probe aXIP binding to arrayed compounds – biochemical, NeuroSMM set, 635/667 nm fluorescence, primary screen (AID 1119); settings: small-molecule microarray, higher = more signal, called active from +8 up or from −8 down;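 also: probe is the protein aXip251-270 applied at 1 µg/mL to compound-printed slides; binding of probe to printed compounds measured as 667 nm fluorescence plus signal to noise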
[3] = probe aNOTCH3 binding on compound microarray – biochemical, small-molecule microarray, 635/667 nm fluorescence, primary screen (AID 1120); settings: higher = more signal;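 also: probe is a biotin-tagged antibody raised against NOTCH3 rather than NOTCH3 protein; score merges spot fluorescence near 667 nm with spot signal to noise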
[4] = probe aNOTCH2 binding on compound microarray – biochemical, small-molecule microarray, 635/667 nm fluorescence, primary screen (AID 1121); settings: higher = more signal;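 also: score merges feature fluorescence read at 667 nm with its signal to noise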
[5] = biological target: Carbonic anhydrase 2 (Homo sapiens) (UniProt P00918); assay: compounds binding carbonic anhydrase 2 – biochemical, small-molecule microarray, Alexa647-labelled CAII, profiling panel (AID 1122); settings: CAII-A647 binding fluorescence, higher = more signal
[6] = COS7 lysate on small-molecule microarray, probe aHis, 635 nm (AID 1123); settings: COS7 cell lysate, fluorescence, higher = more signal;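 also: z-score combines 667nm fluorescence intensity with signal-to-noise per printed compound spot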
[7] = probe aLAP1 signal on lysate-treated microarray – cell lysate, small-molecule microarray, COS7 lysate, primary screen (AID 1124); settings: probe aLAP1, fluorescence, higher = more signal;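 also: lysate comes from COS7 cells expressing LAP1 and is applied at 0.3 µg/mL; score merges spot fluorescence near 667 nm with signal-to-noise over triplicate slides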
[8] = tested on: Sam68 (KHDRBS1); assay: compounds binding KHDRBS1 protein – biochemical, small-molecule microarray, 635 nm fluorescence, primary screen (AID 1125); settings: higher = more signal;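 also: score merges 667 nm channel intensity with signal to noise over triplicate slides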
[9] = tested on: Chordin-like protein 2 (CHRDL2); assay: compounds binding chordin-like 2 – biochemical, small-molecule microarray, 635 nm fluorescence, primary screen (AID 1126); settings: fluorescence 635 nm, higher = more signal;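 also: printed compound slides probed with Chrdl2 protein at 4 µg/mL for 1 h at 4 C; score merges 667 nm emission intensity with signal to noise over three replicate slides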
[10] = biological target: Concanavalin-A (Canavalia ensiformis) (UniProt P02866); assay: compounds binding concanavalin A lectin – biochemical, small-molecule microarray, Alexa647 label, 635 nm, artefact control for SMM control protein annotation, primary screen (AID 1127); settings: ConA-A647 binding fluorescence, higher = more signal;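 also: z combines 667 nm emission intensity with signal-to-noise across three replicate slides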
Chain of Concanavalin-A (Canavalia ensiformis) (P02866 whole entry, looked up): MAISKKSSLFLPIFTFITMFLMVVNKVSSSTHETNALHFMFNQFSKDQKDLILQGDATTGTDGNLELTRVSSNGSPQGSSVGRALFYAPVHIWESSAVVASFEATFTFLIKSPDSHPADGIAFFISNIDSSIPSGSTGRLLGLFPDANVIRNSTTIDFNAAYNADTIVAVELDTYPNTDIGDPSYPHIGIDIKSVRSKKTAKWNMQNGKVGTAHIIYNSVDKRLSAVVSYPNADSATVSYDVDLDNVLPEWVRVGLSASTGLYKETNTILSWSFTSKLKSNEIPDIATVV

Chain of Albumin (Bos taurus) (P02769 whole entry, looked up): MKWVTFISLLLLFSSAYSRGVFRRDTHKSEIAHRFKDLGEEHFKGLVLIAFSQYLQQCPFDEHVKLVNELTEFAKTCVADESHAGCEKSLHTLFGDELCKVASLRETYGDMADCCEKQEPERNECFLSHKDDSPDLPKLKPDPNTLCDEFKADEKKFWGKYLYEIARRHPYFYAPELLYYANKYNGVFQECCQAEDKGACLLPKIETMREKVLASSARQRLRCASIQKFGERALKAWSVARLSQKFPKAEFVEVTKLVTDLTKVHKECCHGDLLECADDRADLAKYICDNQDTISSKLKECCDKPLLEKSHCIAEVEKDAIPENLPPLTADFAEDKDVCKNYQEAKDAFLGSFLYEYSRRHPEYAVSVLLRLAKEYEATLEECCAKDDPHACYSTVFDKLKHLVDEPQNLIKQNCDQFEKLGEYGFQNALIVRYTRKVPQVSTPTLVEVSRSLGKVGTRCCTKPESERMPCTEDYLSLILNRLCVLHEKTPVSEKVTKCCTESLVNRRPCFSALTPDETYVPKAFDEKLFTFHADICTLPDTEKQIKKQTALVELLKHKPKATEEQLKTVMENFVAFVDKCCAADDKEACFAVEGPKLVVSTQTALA

Compound	composite z-score [1]	composite Z-score [2]	composite z-score [3]	composite z-score [4]	composite z-score [5]	composite z-score [6]	composite z-score [7]	composite z-score [8]	composite z-score [9]	composite z-score [10]
CCCCCCc1nc(Cc2cc(OC)c(OC)c(OC)c2)cc2c1[Si](C(C)C)(C(C)C)OC2	-0.526	0.0886 (inactive)	-0.0395	-0.153	-0.0134	0.157	-0.0343	0.239	0.472	0.524
COC(=O)[C@@]1(Cc2ccc(F)cc2)[C@H]2c3cc(C(=O)N(C)C)n(Cc4ccc(OC(F)(F)F)cc4)c3C[C@H]2CN1C(=O)c1ccccc1	0.239	-0.249 (inactive)	0.11	-0.078	0.0217	0.398	0.0642	-0.0367	-0.0356	0.296
COC(=O)[C@@]1(Cc2ccc(OC)cc2)[C@H]2c3cc(C(=O)N4CCCC4)n(CCO)c3C[C@H]2CN1C(=O)c1ccccc1	0.245	-0.423 (inactive)	0.302	0.0918	0.847	2.46	0.57	0.827	-0.0307	0.716
CC1=C2[C@@H](CCc3ccccc3)OB(O)C[C@@H]2[C@@H]2C(=O)N(C)C(=O)[C@@H]2C1	0.541	0.706 (inactive)	0.248	-0.138	0.422	0.0513	0.76	0.453	0.723	0.245
CCCCN1CC=CC23O[C@@H]4/C=C\CCC(C)OC(=O)C4[C@H]2C(=O)N(CCCO)[C@@H]3C1=O (stereo not given in full)	-0.741	0.986 (inactive)	-0.41	-0.171	0.283	-0.0462	0.359	-0.62	-1.38	0.12
COc1ccc(CCNC(=O)[C@@]2(Cc3ccccc3I)c3ccccc3C(=O)N(C3CCCCC3)[C@H]2c2ccc(CO)cc2)cc1	0.471	-0.0065 (inactive)	-0.0647	-0.162	0.218	1.5	-0.167	0.621	-0.718	0.969
CS(=O)(=O)CCOC(=O)C1=CC(CCCO)=CC(c2ccc(CN3CCCC3)cc2)N(Cc2sc3ccccc3c2Cl)C=C1C(=O)OCCS(C)(=O)=O (stereo not given)	1	1.14 (inactive)	0.439	0.251	0.823	2.21	1.12	1.3	1.03	1.19
CCOC(=O)C[C@H]1[C@H](OC(=O)c2cc3ccccc3oc2=O)[C@@H](NC(=O)CC(C)C)c2cc(OCCCO)ccc2N1C(=O)c1ccc2ccccc2n1	0.42	-0.077 (inactive)	0.191	-0.237	0.43	1.04	0.102	1.26	0.324	0.625
C=C[C@@H](CO)N(Cc1ccc(OC)cc1)S(=O)(=O)c1ccc(Br)cc1	0.131	-0.0461 (inactive)	-0.147	-0.0078	0.352	0.31	-0.345	0.388	0.231	0.241
CC(C)(C)OC(=O)CC[C@@]1(C(=O)NCC(O)CO)N=C(c2ccc(OCCCO)cc2)O[C@@H]1c1ccccc1CN=[N+]=[N-] (stereo not given in full)	0.347	-0.0662 (inactive)	0.0297	0.124	0.836	1.34	0.398	0.941	0.333	0.922
[N-]=[N+]=Nc1ccccc1C[C@]1(C(=O)O)COC(c2ccc(OCCCO)cc2)=N1	0.638	0.277 (inactive)	0.0116	-0.0501	0.856	0.143	-0.165	-0.566	-1.31	-0.19
CCCCC(CC)C(O)C1C=CC2C(=O)N(c3ccccc3)C(=O)C2N1Nc1ccc(C#N)cc1 (stereo not given)	1.02	0.369 (inactive)	0.64	0.353	0.595	2.21	0.664	1.13	0.0027	1.2
COc1ccc(CCNC(=O)[C@@]2(c3ccc([N+](=O)[O-])cc3)CC(=O)N(C3CCCCC3)[C@@H]2c2ccc(CO)cc2)cc1	0.143	0.665 (inactive)	0.245	0.0224	0.283	1.89	0.0344	1.16	-0.0865	0.952
CCOC(=O)C[C@H]1[C@H](OC(=O)Cc2ccc3c(c2)OCO3)[C@@H](NC(=O)C2CCCCC2)c2cc(OCCCO)ccc2N1C(=O)c1ccccc1	0.869	0.394 (inactive)	-0.0647	-0.14	0.112	0.469	0.124	0.249	-0.311	0.833
COC(=O)[C@@H]1N=C(c2ccc(OCCCO)cc2)O[C@@H]1C	-0.867	-0.385 (inactive)	0.0893	-0.082	-0.153	-0.223	0.905	0.973	-0.155	0.0255
COCCOC(=O)N1C(=O)[C@@]2(c3cc(C#CC4(O)CCCCCC4)ccc31)[C@H](c1ccc(O)cc1)N1[C@H](c3ccccc3)[C@H](c3ccccc3)OC(=O)[C@H]1[C@@H]2C(=O)N1CCN(c2ncccn2)CC1	0.521	0.883 (inactive)	0.0562	-0.12	0.437	1.29	0.46	1.29	-0.163	1.12
